Results reported in PubChem BioAssay AID1159580 (chemical genetic matrix, 2015).
The whole screen tested about 5,500 compounds, of which about 2,000 (36%) were called active. Another 18% or so got no clear call; they are omitted. Rule as the data show it: active = normalized growth mostly below about 0.91 (no sharp cut-off); inconclusive = no clear call, values can overlap the other calls; inactive = mostly above about 0.92. Some of the results follow.

Experiment: chemical genetic growth profiling, strain panel (AID 1159580);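 also: tested at 20 µM; growth read once vehicle control cultures reached saturation at 30 °C; 1 = growth at the plate median or of vehicle wells; lower values mean less growth of the strain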
Conditions: S. cerevisiae deletion strains, growth OD
[1] = locus YAL013W, strain DEP1, stronger effect = lower value
[2] = locus YAL040C, strain CLN3, stronger effect = lower value
[3] = locus YCL061C, strain MRC1 (second series), stronger effect = lower value
[4] = locus YDR363W, strain ESC2, stronger effect = lower value
[5] = locus YER002W, strain NOP16, stronger effect = lower value
[6] = locus YJR075W, strain HOC1, stronger effect = lower value
[7] = locus YMR307W, strain GAS1, stronger effect = lower value
[8] = locus YNL128W, strain TEP1, stronger effect = lower value
[9] = locus YNL175C, strain NOP13, stronger effect = lower value
[10] = locus YNL197C, strain WHI3, stronger effect = lower value
[11] = locus YNL224C, strain SQS1, stronger effect = lower value
[12] = locus YOR083W, strain WHI5 (second series), stronger effect = lower value
[13] = locus YPL055C, strain LGE1, stronger effect = lower value
[14] = locus YPL241C, strain CIN2, stronger effect = lower value

Measured: normalized growth

C[C@]12CC[C@H]3[C@@H](CCC4C[C@H](O)CC[C@@]43C)[C@@H]1CC[C@@H]2O (stereo not given in full)
inactive: [1] 0.946 | [2] 1.02 | [3] 1 | [4] 0.987 | [5] 1 | [6] 1.06 | locus YMR263W, strain SAP30, stronger effect = lower value 1.03 | [7] 0.977 | [8] 1.03 | [9] 1.02 | [10] 0.964 | [11] 1.01 | locus YNL322C, strain KRE1, stronger effect = lower value 1.02 | [12] 0.966 | [13] 1.03 | [14] 1.03

C[C@]12CCC3C(CC[C@H]4C[C@H](O)CC[C@]34C)C1CC[C@@H]2C(=O)CO (stereo not given in full)
inactive: [1] 1.02 | [2] 1.08 | [3] 1.01 | locus YDR150W, strain NUM1, stronger effect = lower value 1.03 | [4] 1.02 | [5] 1.02 | [6] 1.06 | [7] 0.939 | [8] 1.02 | [9] 1.04 | [10] 1.02 | [11] 0.995 | [12] 1.01 | [13] 1.03 | [14] 1.03

CC(=O)[C@H]1CCC2C3CC[C@H]4C[C@H](O)CC[C@]4(C)C3CC[C@@]21C (stereo not given in full)
inactive: [1] 1.01 | [2] 0.979 | [3] 1 | [4] 1.04 | [5] 1 | locus YGR078C, strain PAC10, stronger effect = lower value 1.01 | [7] 0.935 | [8] 1.01 | locus YNL153C, strain GIM3, stronger effect = lower value 0.944 | [9] 0.993 | [10] 1.01 | [11] 1 | [12] 1 | [13] 0.98
